Results filed as inconclusive are left out. Where a call stands in place of a potency, no number is given. Calls of active or inactive are those of the source. Calls follow the shape of the dose curve; as a rule, active = well fitted curve in the direction sought with a large enough effect; inconclusive = small, poorly fitted or top-dose-only effect, or another doubt; inactive = no such curve, though single readings can be large or run the other way.
What follows are molecules tested against Microtubule-associated protein tau (Homo sapiens) (UniProt P10636) (assay: Confirmation Concentration-Response Assay for Inhibitors of Tau Fibril Formation, Fluorescence Polarization). Conditions: recombinant tau K18 P301L (four-repeat tau fragment) heparin fibrillization, Alexa594 FP; series mostly up to 57.1 µM.
Chain of Microtubule-associated protein tau (Homo sapiens) (P10636 561-689 P618L limits assumed): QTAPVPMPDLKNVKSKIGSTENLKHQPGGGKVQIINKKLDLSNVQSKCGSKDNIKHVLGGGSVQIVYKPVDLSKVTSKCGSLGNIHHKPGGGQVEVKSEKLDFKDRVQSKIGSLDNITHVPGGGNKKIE
From the text: NIH Molecular Libraries Probe Production Network [MLPCN] NIH Chemical Genomics Center [NCGC] MLPCN Grant: X01 MH083262-01 Assay Provider: Carlo Ballatore, University of Pennsylvania NCGC Assay Overview: The microtubule-associated protein tau is an abundant protein in the axons of neurons that stabilizes microtubules. With its ability to modulate microtubule dynamics, tau contributes directly or indirectly, to key structural and regulatory cellular functions. Particularly important is the influence tau exerts on axonal transport, which allows signaling molecules, trophic factors and other essential cellular constituents to travel along the axons. Under pathological conditions, tau becomes sequestered into insoluble aggregates called neurofibrillary tangles. This phenomenon is believed to have pathological consequences by promoting axonal transport deficits that ultimately lead to synaptic dysfunction and neuronal loss. To identify inhibitors of tau aggregation, a heparin-induced tau fibril formation assay was used that employed a recombinantly expressed fragment of tau, K18 (Q242-E372), bearing a P301L mutation (Gustke et al. 1994; Hong et al. 1998). […] Gustke, N., B. Trinczek, et al. (1994). "Domains of tau protein and interactions with microtubules." Biochemistry 33(32): 9511-22. Hong, M., V. Zhukareva, et al. (1998). "Mutation-specific functional impairments in distinct tau isoforms of hereditary FTDP-17." Science 282(5395): 1914-7. Li, W. and V. M. Lee (2006). "Characterization of two VQIXXK motifs for tau fibrillization in vitro." Biochemistry 45(51): 15692-701. von Bergen, M., S. Barghorn, et al. (2001). "Mutations of tau protein in frontotemporal dementia promote aggregation of paired helical filaments by enhancing local beta-structure." J Biol Chem 276(51): 48165-74.
For screening, 2 uL/well human K18 P301L (15 uM unlabeled and 0.24 uM Alexa 594-labeled tau final concentrations) in reagent buffer (100 mM sodium acetate pH 7) was dispensed into black solid 1536-well plates (Grenier) using a solenoid-based dispenser. Following transfer of 23 nL compound or DMSO vehicle by a pin tool, 2 uL/well heparin (20 uM final concentration) in reagent buffer was added and the plate centrifuged 15 s at 1000 RPM. Plates were incubated 6 hr at 37 C and then 1 uL/well ThT (30 uM final concentration) was added. After a 1 hr ambient incubation, the plates were read by an Envision (Perkin Elmer) to monitor Alexa 594 FP (555 nm excitation and 632 nm emission). Keywords: NIH Roadmap, MLPCN, MLI, MLSMR, NCGC, qHTS, tau, tauopathies, Alzheimer's disease, fibril, neurodegeneration, aggregation

Structure (SMILES)	Potency
COc1cc(/C=N/N=C2/NC(=O)C(CC(=O)O)S2)ccc1OCc1ccc(Cl)cc1 (configuration not stated)	inactive
COc1ccc(NC(=O)c2c(NC(=O)Cc3ccccc3)sc3c2CCCC3)cc1	inactive
Cc1ccc(NCc2cc3cc4c(cc3n(CC(=O)Nc3ccc(C)cc3)c2=O)OCCO4)cc1	inactive
COc1ccc(NC(=O)C2CCN(S(=O)(=O)c3c(C)noc3/C=C/c3cccs3)CC2)cc1Cl	inactive
Cn1cc(Cl)c(C(=O)Nc2cccc(Cl)c2Cl)n1	inactive
COC(=O)C1CCc2sc(N)c(C(=O)OCc3ccccc3)c21 (configuration not stated)	inactive
CN1CCc2sc(NC(=O)Cc3ccccc3)c(C(=O)Nc3ccc(Cl)cc3)c2C1	inactive
COC(=O)c1c(N)sc2c1C(C(=O)OC)CC2 (configuration not stated)	inactive
CCOC(=O)c1nn(-c2ccccc2)c(=O)c(C#N)c1C	inactive
Cc1sc(N)c2c(=O)n(-c3ccccc3)ncc12	inactive
CCOC(=O)c1nn(-c2cccc(C(F)(F)F)c2)c(=O)c2c(N)scc12	inactive
CCN(CC)S(=O)(=O)c1cccc(NC(=O)Nc2cccc(C(F)(F)F)c2)c1	2.82 µM (active)
Nc1scc2c(C(=O)O)nn(-c3ccccc3)c(=O)c12	7.08 µM (active)
O=C(Cc1ccccc1)Nc1sc2c(c1C(=O)Nc1ccc(Br)cc1)CCCC2	inactive
O=C(NCCCO)Nc1ccc2nc(-c3ccco3)c(-c3ccco3)nc2c1	7.94 µM (active)
CCOC(=O)c1nn(-c2ccccc2)c(=O)c2c(NC(=O)c3ccccc3)scc12	inactive
CCOC(=O)c1c(N)sc2c1CN(C)CC2	inactive
CCOC(=O)c1ccc(-n2nc(C(=O)OCC)c3csc(N)c3c2=O)cc1	inactive
COC(=O)C1CCc2sc(NC(=O)Cc3ccccc3)c(C(=O)Nc3ccc(Cl)cc3)c21 (configuration not stated)	inactive
Cn1sc(NC(=O)c2ccccc2)nc1=O	inactive
Cc1[nH]c(=O)c(C#N)cc1-c1ccncc1	inactive
O=C(Nc1nc2ccc(S(=O)(=O)N3CCCC3)cc2s1)c1ccc(F)cc1	inactive
CCN(c1ccccc1)S(=O)(=O)c1nnc(NC(=O)C(C)(C)C)s1	inactive
O=S(=O)(c1ccc2nc(-c3ccco3)c(-c3ccco3)nc2c1)N1CCOCC1	7.94 µM (active)
O=C(Nc1nnc(S(=O)(=O)Nc2ccccc2)s1)C1CCCCC1	inactive
CCOC(=O)c1nn(-c2ccccc2)c(=O)c2c(N)sc(C)c12	inactive
COc1ccc(CNC(=O)Cn2nc(C)n3cccc3c2=O)cc1	inactive

From PubChem BioAssay AID1559 (National Center for Advancing Translational Sciences (NCATS), 2009)
